# Source: PubChem BioAssay AID2685 (National Center for Advancing Translational Sciences (NCATS), 2010)
# Hit rate of the full screen: of about 320,000 compounds, about 2,100 (0.66%) were called active. About 53% were inconclusive and are not listed. Calls come from the whole dose curve; as a rule, active = well fitted inhibition curve with a large enough effect in the signal ratio, with a control signal flat (not every such curve was filed as active); inconclusive = small, poorly fitted or top-dose-only effect, or effect the other way, or a change in a side signal; inactive = flat fitted curve, though single readings scatter; the % refers to the signal ratio. For the sample, actives were picked, then their nearest neighbours and some compounds at random.
# Experiment: qHTS Assay for Lipid Storage Modulators in Drosophila S3 Cells;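 for cell number change: cells counted by Cell Tracker Red CMTPX staining in the red channel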; for lipid storage change, negative = inhibition: % is set by controls: 0 for no effect and ±100 for the full control effect
# Details: BODIPY lipid droplet fluorescence, 18-24 h, cells fed with added oleic acid; cell number change: measured here: cell count max response; series mostly up to 46.1 µM; lipid storage change, negative = inhibition: at the top concentration
# Outline: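 Drosophila S3 cells got compounds at several concentrations plus oleic acid (400 uM solution). Laser-scanning cytometry with 488 nm excitation read lipid droplets at 500-530 nm and cells at 575-640 nm. Percent activity was relative to 20 uM Triacsin C.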
# Potency is the fitted concentration of half-maximal effect.
SMILES,"lipid storage change, negative = inhibition",cell number change,Potency,outcome
CC(C)(C)c1cc(C(=O)NNc2ccc(OC(F)(F)F)cc2)n(Cc2ccccc2)n1,4.79% (inactive),8.19%,,
CCOc1ccc(C(C)=O)cc1COc1ccc(-c2nnco2)cc1,,,1.84 µM (active),
N/C(CCN1CCOCC1)=N/O,-0.675% (inactive),-8.53%,,
CCCCc1c(O)nc(SCC(=O)c2ccccc2)n(-c2ccccc2OC)c1=O,1.38% (inactive),11.3%,,
Cc1cccc(-n2c(SCc3cc(=O)n4ccsc4n3)nc3ccccc32)c1,,-9.74%,14.6 µM (active),
CCC1CN(C(=O)N2CCC(C(=O)NCCc3ccc(OC)cc3OC)CC2)c2ccccc2O1 (centres undefined),,1.47%,5.17 µM (active),
CCOc1ccc(S(=O)(=O)N2CCC(C(=O)NCc3ccncc3)CC2)cc1Cl,29.2% (inactive),-18.4%,,
Cc1nnc(NC(=O)c2ccccc2Br)s1,0.131% (inactive),8.15%,,
O=C1CC(c2ccc3c(c2)OCCO3)Oc2ccc([N+](=O)[O-])cc21 (centres undefined),,-9.91%,7.31 µM (active),
Cc1cc(NC(=O)c2cccc(F)c2)no1,-3.93% (inactive),9.9%,,
O=C(O)C1CC(=O)N(C2CCCCC2)C1c1ccccc1 (centres undefined),,-5.69%,,inactive
COc1cc(C(=O)O)cc(OC)c1OCc1cc(C(=O)O)oc1C,-16.4% (inactive),-10.9%,,
COCCc1nn2c(=O)cc(COC(=O)c3cc(OC)c(OC)c(OC)c3)nc2s1,-24.2% (inactive),,,
COc1ccc(CSc2nnc(CNS(C)(=O)=O)o2)cc1,,8.09%,,inactive
O=C(Nc1cccc2ncccc12)c1ccc([N+](=O)[O-])o1,,26.1%,16.4 µM (active),
Cc1cccc(C(=O)Nc2ccc(O)cc2)c1,,4.55%,,inactive
COc1ccc(-c2nc(CCNC(=O)c3ccc(Br)o3)cs2)cc1,,29.2%,,inactive
NC(=NC(=O)c1ccc(OCC(F)(F)F)nc1)c1ccc(Cl)cc1,-1.51% (inactive),-16.5%,,
N#C/C(=C/c1ccc(OCc2ccc(C(=O)O)cc2)cc1)C(=O)Nc1ccccc1,0.353% (inactive),14.9%,,
O=C1CCCC(=O)N1c1ccc(N2CCN(c3ccc([N+](=O)[O-])cc3)CC2)c([N+](=O)[O-])c1,,-26.2%,20.6 µM (active),
N#Cc1ccccc1S(=O)(=O)N1CCN(C(=O)CN2CCCSc3ccccc32)CC1,,-12.9%,2.06 µM (active),
O=C(NCCN1CCOCC1)c1cc2c(=O)n3ccccc3nc2n1Cc1ccccc1,21.5% (inactive),13.8%,,
NS(=O)(=O)c1cc(Cl)c(NC(=O)COC(=O)c2ccccn2)c(Cl)c1,8.46% (inactive),16.5%,,
CC1(C)CC(=O)C2=C(C1)Oc1ncn(Cc3ccco3)c(=N)c1C2c1ccccc1 (centres undefined),19.1% (inactive),-0.936%,,

SMILES,"lipid storage change, negative = inhibition",cell number change,Potency,outcome
CCCCCn1c(=O)[nH]c2cc(C(=O)N3CCN(c4ccccc4F)CC3)ccc2c1=O,,0.806%,,inactive
Cc1c(C)n(C)c2ccc(C(=O)NCCCN3CCN(c4ccc(F)cc4)CC3)cc12,,4.18%,,inactive
COC(=O)C1=C(C)N=C2SC(C#N)=C(N)N2C1c1ccc(OC)cc1 (centres undefined),,-10.8%,11.6 µM (active),
CCN(c1ccccc1)S(=O)(=O)c1ccc2[nH]c(=O)[nH]c2c1,13.3% (inactive),8.44%,,
CCC(C(=O)OCC(=O)N1C(C)CCCC1C)c1ccccc1 (centres undefined),,-35.7%,,inactive
O=C(Cn1cnc2ccccc2c1=O)NCCC(=O)Nc1ccc(F)cc1,-9.21% (inactive),20.1%,,
COc1ccccc1N1CCN(C(=O)c2sc3nc4n(c(=O)c3c2C)CCC4)CC1,-15.3% (inactive),-21.5%,,
COc1ccc(C(C(=O)NC2CCCC2)N(Cc2cccnc2)C(=O)Cc2cccs2)cc1OC (centres undefined),-9.53% (inactive),6.84%,,
CC(C)C(NC(=O)OCc1ccccc1)C(=O)NCc1ccc(C(=O)O)cc1 (centres undefined),19.3% (inactive),18%,,
COc1ccccc1-n1cnnc1SCC(=O)N1CCN(C(=O)c2ccco2)CC1,1.02% (inactive),21.6%,,
CCCNC(=O)c1cn(CC)c2cc(N3CCN(C(=O)c4ccco4)CC3)c(F)cc2c1=O,,-23.8%,16.4 µM (active),
Cc1nc(CNC(=O)CC2C(=O)NCCN2Cc2ccc(F)cc2)cs1 (centres undefined),-3.08% (inactive),20.2%,,
Cc1cc(C)cc(NC(=O)c2ccc([N+](=O)[O-])o2)c1,-20.6% (inactive),-11.8%,,
CC1=C(C(=O)N(C)C)C(c2ccc(N3CCOCC3)cc2)NC(=O)N1 (centres undefined),10.6% (inactive),,,
CC(C)(C)c1ccc(C(=O)NCC(=O)N2CCCC2)cc1,,12.2%,,inactive
O=C(CCN1CCc2ccccc2C1)Nc1ccc(F)c(F)c1,,,,inactive
CCOC(=O)N1CCN(C(=O)C2CCN(c3nnc(-n4cccc4)s3)CC2)CC1,,29.4%,,inactive
NC1=NCc2ccccc21,,-13%,18.4 µM (active),
C[C@H](NC(=O)CCCOc1ccc(Cl)cc1Cl)c1nnc2ccccn12,,5.34%,18.4 µM (active),
COc1ccc2c(c1)sc1nc(=O)ccn12,-19.5% (inactive),21.5%,,
O=C(COC(=O)/C=C/c1ccccc1)NCc1ccccc1Cl,0.13% (inactive),,,
COc1ccccc1C(=O)COC(=O)c1ccc(Cl)nc1,2.34% (inactive),-5.19%,,
O=C(Cn1ccc(C(F)(F)F)n1)N/N=C/c1ccc2c(c1)OCO2,11.3% (inactive),4.92%,,
